Most compounds without a hit are left out; they make up all but 1.2% or so of the library.
RGS7-Gao reg: regulators of human RGS7-Galphao interaction; Multiplexed bead flow cytometry, RGS7-Galphao binding; actives lie on both sides; P09471; binding response (% of control), % at 10 µM; 220,000 tested, 0.35% active; in the data active = binding response below about 49% or above about 150%; inconclusive = no clear call, values can overlap the other calls; inactive = in between;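 note: fluorescent Galphao held in activated GDP-AlF4 state binding bead-coupled RGS7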
Target sequence (P09471 whole entry, looked up): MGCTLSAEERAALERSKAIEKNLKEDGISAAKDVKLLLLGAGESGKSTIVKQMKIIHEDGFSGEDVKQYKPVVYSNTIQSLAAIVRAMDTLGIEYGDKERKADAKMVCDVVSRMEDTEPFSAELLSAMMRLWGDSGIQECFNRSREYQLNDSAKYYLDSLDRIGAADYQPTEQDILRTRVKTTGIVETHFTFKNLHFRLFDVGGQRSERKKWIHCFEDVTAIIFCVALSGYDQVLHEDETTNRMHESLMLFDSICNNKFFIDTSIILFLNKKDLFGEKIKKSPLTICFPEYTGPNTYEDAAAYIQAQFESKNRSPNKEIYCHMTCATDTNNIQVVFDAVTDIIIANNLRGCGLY
RGS16-Gao: regulators of human RGS16-Galphao interaction; O15492+P09471; bead-based flow cytometry RGS16-Galphao binding, fluorescence; actives lie on both sides; binding response (% of control), % at 10 µM; 220,000 tested, 0.38% active; AID 1441; call rule not given here;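 note: Galphao activated by GDP with aluminum fluoride before binding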
Target sequence (O15492 whole entry, looked up): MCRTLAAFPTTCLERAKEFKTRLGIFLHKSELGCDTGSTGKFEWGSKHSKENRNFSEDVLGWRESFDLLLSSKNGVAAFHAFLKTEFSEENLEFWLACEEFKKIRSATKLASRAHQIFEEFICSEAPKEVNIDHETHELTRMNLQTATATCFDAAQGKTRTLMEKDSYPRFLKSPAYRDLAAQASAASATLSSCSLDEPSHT
Target sequence (P09471 whole entry, looked up): as the sequence (P09471 whole entry, looked up) above
GSH fluor: GSH bead compound fluorescence profile | 190,000 tested, 0.25% active | GSH beads flow cytometry, compound fluorescence 488/530 nm; active compounds read high | AID 1776 | fluorescence (KMESF) at 10 µM; in the data active = fluorescence above about 89;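 note: glutathione beads carrying GST-tagged Bcl family fusion proteins plus one bare bead set; values are compound well signal with DMSO vehicle wells as background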
Avidin bead fluor: compound fluoresces at 488/530 nm on avidin beads | AID 1775 | fluorescence (KMESF) at 10 µM | compound fluorescence 488/530 nm, flow cytometry; active compounds read high | 220,000 tested, 0.38% active; in the data active = fluorescence above about 47
RGS8-Gao reg: human RGS8-Galphao interaction regulation; P09471; multiplexed bead flow cytometry, RGS8-Galphao binding; actives lie on both sides; response (percent of control binding), % at 10 µM; 220,000 tested, 0.34% active; AID 1423; in the data active = response below about 60% or above about 140%; inactive = in between;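 note: Galphao activated as the GDP aluminium fluoride complex binding bead-coupled RGS8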
RGS4-Gao reg: modulates binding of RGS4 to human Galphao; P09471; Multiplexed bead flow cytometry; actives lie on both sides; binding response (% of control), % at 10 µM; 220,000 tested, 0.33% active; AID 1415; in the data active = binding response below about 49% or above about 150%; inactive = in between;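 note: fluorescent Galphao activated with aluminum fluoride binding bead-coupled RGS4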
* hit, by the source's call; ? = inconclusive; / = not tested or not shown; [ ] = dose if it differs, or a comment.

SMILES | RGS7-Gao reg | RGS16-Gao | GSH fluor | Avidin bead fluor | RGS8-Gao reg | RGS4-Gao reg
O=C(CSc1nnc(-c2c[nH]c3ccccc23)o1)N1CCCCC1 | 115 | 97 | 24 | 57* | 102 | 101
c1ccc2c(c1)CCN(C1=Nc3cccc4cccc1c34)C2 | 102 | 108 | 10 | 26 | 103 | 102
COc1ccc(NC(=O)c2ccc(COc3ccccc3Br)o2)cc1OC | 94 | 100 | 14 | 33 | 99 | 96
COc1ccc2[nH]c3c(=O)n(Cc4ccc(C(=O)N5CCCC5)cc4)c(=S)[nH]c3c2c1 | 102 | 90 | 19 | 7 | 92 | 100
COc1cc(C(=O)O)nc(OC)n1 | 99 | 103 | 20 | 5 | 102 | 99
Cn1cccc1-c1cc(C(=O)N/N=C/c2cccc(O)c2)[nH]n1 | 97 | 97 | 9 | 11 | 97 | 96
CC(C)C12CN3CC(C(C)C)(CN(C1)C3c1ccc([N+](=O)[O-])o1)C2=O (centres undefined) | ? | 101 | / | 5 | 99 | 97
O=c1cc(-c2ccccc2)[nH]n1-c1nc2ccccc2[nH]1 | 106 | 90 | 25 | 50* | 96 | 94
O=C(Cc1ccccc1[N+](=O)[O-])NCc1ccc(Cl)cc1 | 176*[activator] | 105 | 20 | 119* | 101 | 213*[activator]
Cc1ccccc1-n1cnnc1SCC(=O)N1CCN(c2ccccc2)CC1 | 107 | 102 | 15 | 50* | 101 | 104
O=C(CSc1nc(-c2ccco2)cc(C(F)(F)F)n1)Nc1cccnc1 | 124 | 108 | 62 | 59* | 105 | 98
CCOc1cccc(C(=O)Nc2cccc(-c3nnc(-c4ccc(C)cc4)o3)c2)c1 | 143 | 341 | 24 | 46 | 109 | 151*[activator]
COc1ccc(CC(=O)OCC(=O)NCCc2ccccc2)cc1OC | 105 | 105 | 12 | 9 | 105 | 106
CCc1nnc(N2C(=N)SCC2=O)s1 | 98 | 99 | 9 | 9 | 98 | 98
c1ccc2c3c([nH]c2c1)-c1[nH]ncc1CC3 | 96 | 102 | 265* | 7 | 99 | 97
O=C1CCCc2ccccc2N1Cc1ccc(Cl)cc1Cl | 113 | 95 | 20 | 68* | 100 | 99
CC(=O)Nc1ccc(S(=O)(=O)N2CCN(c3ccccn3)CC2)cc1 | 111 | 99 | 25 | 65* | 96 | 98
CCc1nnc(NC(=O)CCN2C(=O)CCC2=O)s1 | 93 | 92 | 264* | 6 | 97 | 94
O=C1Nc2ccccc2N(O)N1c1ccc(S(=O)(=O)N2CCCCCC2)cc1 | 100 | 106 | 6 | 2 | 104 | 106
Cc1nc2ccccc2nc1N/N=C/c1ccc(O)cc1 | ? | 96 | / | 7 | 99 | 97
CCOC(=O)Nc1c(C(=O)OC)[nH]c2cccc(OC)c12 | 120 | 125 | 28 | 57* | 103 | 122
Cc1cc(-c2ccccc2)c2c(=O)[nH][nH]c2n1 | 101 | 98 | 7 | 3 | 99 | 98
COc1ccc(/C=C(/CC(=O)NCc2ccc(Cl)cc2)c2nc3ccccc3s2)cc1 | 102 | 110 | 12 | 14 | 103 | 102
Cc1ccc2nc(-c3ccc(NC(=O)CN4C(=O)c5ccccc5C4=O)cc3)sc2c1 | 108 | 100 | 19 | 11 | 99 | 100
CCN(CC)C(=S)Oc1ccc(Cl)cc1Cl | ? | 103 | / | 3 | 99 | 101
SMILES | RGS7-Gao reg | RGS16-Gao | GSH fluor | Avidin bead fluor | RGS8-Gao reg | RGS4-Gao reg
O=C(N/N=C/c1ccc(-c2ccccc2[N+](=O)[O-])o1)c1cncc(Br)c1 | 78 | 23 | 6 | 83* | 80 | 85
COc1ccc(-n2c(=O)c3ccccc3n(Cc3ccc(F)cc3)c2=O)cc1OC | 139 | 103 | 20 | 104* | 96 | 102
Cc1cc(C)n2nc3nc(N4CCCC4)nc(-c4ccccc4)c3c2n1 | 115 | 97 | 9 | 58* | 102 | 104
CCOC(=O)C1CCCN(C(=O)COC(=O)C2=COCCO2)C1 (centres undefined) | 119 | 103 | 12 | 71* | 99 | 104
CC(C)C(OC(=O)c1cc2sccc2n1C)C(=O)NCC1CCCO1 (centres undefined) | 115 | 155 | 254* | 7 | 118 | 114
CCOC(=O)c1ccc2c(c1)nc(SCC(=O)c1ccco1)n2CC | 95 | 52 | 255* | 5 | 91 | 97
Cc1cccc(NC(=S)N2CCC(c3nc4ccccc4o3)CC2)c1C | 42* | 38 | 30 | 2 | 55* | 48*
CC(=O)N1CCC(N(CCN2CCOCC2)C(=S)Nc2ccc(C)c(C)c2)CC1 | 100 | 102 | 12 | 10 | 99 | 101
Cc1ccc(C)c(C(=O)COc2ccc(C)nc2[N+](=O)[O-])c1 | 102 | 91 | 256* | 6 | 95 | 94
CC(C)(C)Nc1cccccc1=O | 122 | 103 | 38 | 66* | 101 | 105
CS/C(N)=N/S(=O)(=O)c1ccc(NC(C)=O)cc1 | ? | 87 | / | 75* | 84 | 114
CCCC(c1nnnn1Cc1cccs1)N1CCN(C2CCCC2)CC1 (centres undefined) | 150 | 101 | 19 | 117* | 98 | 104
COc1ccc(N(CC(=O)NC2CCCCC2)C(=O)CCCC(=O)Nc2ccccn2)c(OC)c1 | 132 | 103 | 14 | 84* | 103 | 114
O=C(CN1c2ccccc2Sc2ccccc21)NNC(=O)Nc1cccc(Cl)c1 | ? | 102 | / | 8 | 100 | 100
CC1CN/C(=C\C(=O)c2ccc(Cl)cc2)C(=O)N1 (centres undefined) | 100 | 111 | 14 | 6 | 103 | 101
Fc1cccc(Cc2noc(CN3CCCCC3CCc3ccccn3)n2)c1 (centres undefined) | 128 | 113 | 11 | 6 | 114 | 122
CCCC(=O)Nc1nc2c(C)c(Cl)ccc2s1 | ? | 96 | / | 6 | 97 | 94
CCOC(=O)/C(C#N)=C(C)/C=C1\Sc2ccccc2N1CC | 131 | 97 | 8 | 70* | 93 | 106
COc1ccccc1OCCNC(=O)Nc1cc(F)c(F)cc1Cl | ? | 100 | / | 4 | 99 | 99
CCC1(C)NC(=O)N(CC(=O)Nc2sc3c(c2C(N)=O)CCC3)C1=O (centres undefined) | 77 | 1 | 222* | 3 | 86 | 83
COc1ccc(CNC(=O)CN(Cc2ccccc2)C(=O)c2csnn2)cc1 | 94 | 99 | 37 | 14 | 98 | 96

High-throughput results from PubChem BioAssay.
